Compounds with a hit are over-represented: about 3.1% of the library has one in this group of screens.
FGF22 binding: binders of human FGF22 protein, primary screen, FGF22 synaptogenesis inhibitor project, biophysical, thermal shift, single point. Fibroblast growth factor 22 (Homo sapiens), Q9HCT0. 1.5% of 340,000 active. recombinant FGF22 thermal shift, SYPRO orange fluorescence; percent of sucrose octasulfate shift, DMSO zero. activity (Tm shift, normalised), % at 9.99 µM. AID 651658, 2012;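 active = mean Tm shift, scaled 0 neutral to 100 positive control, at about 1.3% or above, every replicate too, limit read from the data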
Casp6 inh: human caspase-6 inhibitors, primary screen, biochemical, VEID-R110 fluorescence, single point, set 2; inhibition, % at 12.5 µM; 0.53% of 350,000 active; purified caspase-6, Z-VEID-R110 cleavage fluorescence; AID 686996, 2013;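 active = mean inhibition across replicates at least about 35%, with every replicate also reaching that limit, limit read from the data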;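 also: 0% = median of neutral control wells and 100% = no fluorescence left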
ERAP1 HTS inh: human ERAP1 aminopeptidase inhibitors, primary screen, biochemical, single point, plate reader. inhibition, % at 10.7 µM. 0.15% of 340,000 active. recombinant ERAP1, Leu-AMC fluorescence, 60 min;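 active = mean replicate inhibition of at least 30%, or all replicates individually reaching that 30% level; inactive = mean below 30% and not every replicate reaching it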;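 also: 0% = neutral control wells and 100% = L-leucinethiol positive control wells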
Target sequence (Q9NZ08 whole entry, looked up): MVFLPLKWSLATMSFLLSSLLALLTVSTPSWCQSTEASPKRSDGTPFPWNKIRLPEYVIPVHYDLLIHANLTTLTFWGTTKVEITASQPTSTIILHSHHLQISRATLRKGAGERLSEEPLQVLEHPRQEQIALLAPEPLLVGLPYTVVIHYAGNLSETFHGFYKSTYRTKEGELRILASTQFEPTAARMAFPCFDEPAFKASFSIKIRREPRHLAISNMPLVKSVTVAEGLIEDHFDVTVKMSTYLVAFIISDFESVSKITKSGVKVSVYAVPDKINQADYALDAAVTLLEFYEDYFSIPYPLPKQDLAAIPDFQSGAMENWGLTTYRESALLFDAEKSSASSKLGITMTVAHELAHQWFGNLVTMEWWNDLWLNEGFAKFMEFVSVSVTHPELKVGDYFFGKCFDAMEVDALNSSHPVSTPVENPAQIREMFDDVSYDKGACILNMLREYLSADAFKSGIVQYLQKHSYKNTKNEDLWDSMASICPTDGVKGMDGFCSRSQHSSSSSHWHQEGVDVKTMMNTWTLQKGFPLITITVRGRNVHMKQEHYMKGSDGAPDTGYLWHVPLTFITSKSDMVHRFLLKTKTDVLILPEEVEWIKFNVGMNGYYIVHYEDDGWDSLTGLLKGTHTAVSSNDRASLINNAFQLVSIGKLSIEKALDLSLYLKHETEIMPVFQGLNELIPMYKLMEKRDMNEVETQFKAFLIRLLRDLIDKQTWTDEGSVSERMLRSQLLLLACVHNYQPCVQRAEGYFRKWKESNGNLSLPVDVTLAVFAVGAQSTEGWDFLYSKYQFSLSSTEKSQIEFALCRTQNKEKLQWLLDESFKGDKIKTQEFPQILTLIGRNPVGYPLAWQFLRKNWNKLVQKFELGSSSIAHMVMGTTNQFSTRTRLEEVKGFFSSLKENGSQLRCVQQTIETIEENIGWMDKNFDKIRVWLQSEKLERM
SIRT5 inh: SIRT5 desuccinylase inhibitors, primary screen, biochemical, fluorescence imaging, single point, set 5 | NAD-dependent protein deacylase sirtuin-5, mitochondrial (Homo sapiens), Q9NXA8 | Purified SirT5, succinyl-peptide AMC, trypsin-coupled fluorescence | inhibition, % at 15 µM | 1.1% of 330,000 active | AID 652115, 2013; in the data active = inhibition above about 15%
* hit, by the source's call; x = no result given.

SMILES | FGF22 binding | Casp6 inh | ERAP1 HTS inh | SIRT5 inh
O=C1ON=C(c2ccccc2)/C1=C/c1ccco1 | 0 | x | 3 | 20*
NC(=O)[C@@H]1CCCN1Cc1nc(-c2ccc(C(F)(F)F)cc2)no1 | 43* | 0 | -3 | 2
C[C@H]1CN([C@@H](C)CO)C(=O)c2c(c3ccccc3n2C)-c2ccccc2CO[C@H]1CN(C)Cc1ccc(Oc2ccccc2)cc1 | 1.3* | -3 | -1 | -4
COCC(=O)Nc1ccc2c(c1)[C@H]1C[C@H](CC(=O)NCc3cc(F)ccc3F)O[C@@H](CO)[C@H]1O2 | 0 | x | x | x
Cc1c(NC(=O)c2ccc(NC(=O)C3CC3)cc2)cccc1C(=O)O | 0 | -10 | -4 | 20*
CC=Cc1ccc2n(c1=O)C[C@@H]1[C@@H](CO)[C@H](C(=O)NCC3CC3)[C@H]2N1Cc1ccccc1OC (mixture of isomers) | 0 | 3 | -1 | -4
O=C(O)CCCC(=O)Nc1cccc([N+](=O)[O-])c1 | 43* | 2 | -5 | -5
Nc1c(Cl)cc(-c2csc(N3CCCC3c3nc4cc(Cl)c(N5CCCCC5)cc4n3CCCO)n2)cc1Cl (stereo not given) | 0 | -3 | 0 | 15*
O=C(C[C@@H]1CC[C@H](NC(=O)Nc2ccc(C(F)(F)F)cc2)[C@H](CO)O1)NCc1ccccn1 | 0 | 1 | -2 | 3
CCOc1ccccc1NC(=O)CSc1n[nH]c(N)n1 | 0 | 57* | -1 | 0
COC(=O)C1=CN(Cc2ccc(OC)c(OC)c2)C=C(C(=O)OC)C1c1ccc(F)cc1 | 0 | -1 | -11 | 18*
COC(=O)c1ccccc1S(=O)(=O)N1CCn2cccc2C1C (stereo not given) | 43* | -1 | -1 | 0
CCOC(=O)/C=C(\C)N1N=C(c2ccccc2)CC1c1ccccc1 (stereo not given) | 43* | -5 | 1 | -6
Clc1ccc(-c2cnn3c(-c4ccncc4)ccnc23)cc1 | 44* | -1 | 1 | 1
Cc1noc(C)c1NC(=O)N(C)C[C@H]1Oc2ccc(NS(=O)(=O)c3cn(C)cn3)cc2CC(=O)N([C@@H](C)CO)C[C@H]1C | 0 | -5 | 3 | 0
O=C1CCCC(O)=C1N=Nc1cccc(C(=O)O)c1 | 0 | 37* | 12 | 5
CC(C)CC#Cc1cnc2c(c1)C(=O)N([C@H](C)CO)C[C@@H](C)[C@H](CN(C)C(=O)c1ccc(F)cc1)O2 | 0 | 0 | -2 | 0
CC(NC(=O)COC(=O)c1ccccc1O)c1ccccc1 (stereo not given) | 0 | 0 | 0 | -3
COc1cccc(NC(=O)c2cccc(NC(=O)c3ccco3)c2)c1 | 43* | 2 | 1 | x
O=C1C=C(C2CCCCC2)C(=O)c2ccccc21 | 0 | 50* | -1 | x
Cc1c(C(=O)c2ccc(F)cc2F)c2ccccn2c1CCC#N | 0 | 21 | -1 | 2
CO[C@H]1CN(C)C(=O)c2cc(NC(=O)NC3CCCCC3)ccc2OC[C@@H](C)N(C)C[C@@H]1C | x | 2 | -3 | -1
CC(=O)Nc1ccc2c3c(cccc13)C(=O)N(c1ccccc1)C2=O | 0 | -2 | -10 | -6
Cc1ccc(S(=O)(=O)Nc2ccc3c(c2)C(=O)N([C@@H](C)CO)C[C@H](C)[C@@H](CN(C)C(=O)Nc2cccc4ccccc24)OCCCC[C@H](C)O3)cc1 | 0 | 3 | 5 | 16*
Cc1cccc(C)c1NC(=O)CSc1nnc(NC(=O)c2ccccc2C(=O)O)s1 | 41 | -5 | 45* | 2
SMILES | FGF22 binding | Casp6 inh | ERAP1 HTS inh | SIRT5 inh
Cc1cccc(C)c1NC(=O)c1ccccc1C(=O)O | 0 | -7 | -1 | 0
C[C@@H]1CN([C@@H](C)CO)C(=O)c2cc(NS(=O)(=O)c3ccccc3)ccc2O[C@H]1CN(C)C | 0 | -3 | 0 | 3
CO[C@@H]1CN(C)C(=O)c2ccc(NS(=O)(=O)c3ccc(Cl)cc3)cc2OC[C@H](C)NC[C@@H]1C | 0 | 0 | -2 | -4
C[C@H](CO)N1C[C@H](C)[C@@H](CN(C)C(=O)Nc2ccc(C(F)(F)F)cc2)Oc2ncc(/C=C/c3ccccc3)cc2C1=O | 0 | 48* | 2 | -7
O=C(/C=C/c1ccc2ccccc2n1)c1cc(Br)ccc1O | 0 | 1 | -1 | -2
Cc1cc(C)nc(N2CCC(C(=O)NCCc3ccc(Cl)cc3)CC2)n1 | 0 | 2 | -1 | 15*
O=C(Nc1ccccc1)c1csc(-c2ccccc2)n1 | 0 | 2 | 1 | -1
CN(C)c1ccc(/C=N\Nc2ccccn2)cc1 | 0 | -1 | -1 | -1
CCCNC(=O)c1cc(C2CCCCN2C(=O)c2ccc3c(c2)CCO3)on1 (stereo not given) | 43* | 4 | 2 | x
O=C(CN1CCN(S(=O)(=O)c2ccc(Br)cc2)CC1)c1ccc(O)c(O)c1 | 0 | 55* | 2 | 4
C[C@@H]1CN([C@H](C)CO)C(=O)CCCn2nncc2CO[C@@H]1CN(C)C(=O)Nc1cccc(C(F)(F)F)c1 | 0 | -1 | 0 | -4
CNC(=O)C[C@@H]1CC[C@@H]2[C@H](COC[C@@H](O)CN2Cc2ccc(C(F)(F)F)cc2)O1 | 0 | 2 | -1 | -1
CCOc1ccc(C2NC(=O)Cc3cc(OC)c(OC)cc32)cc1 (stereo not given) | 0 | x | 5 | -6
O=C(O)c1ccc(NS(=O)(=O)c2cccc(C(=O)Nc3ccc(Br)cc3)c2)cc1 | x | -5 | -7 | 2
CCc1ccc(-c2cc(C(=O)N/N=C/c3ccco3)[nH]n2)cc1 | 43* | -1 | -2 | -3
Cc1ccc(CNCC(=O)Nc2ccc(C)cc2Br)cc1 | 44* | -5 | 3 | 0
Cc1ccc(S(=O)(=O)N2CCCC2)s1 | 0 | 0 | -1 | -6
C[C@@H]1CN([C@H](C)CO)C(=O)Cc2cc(NS(=O)(=O)c3ccc(Cl)cc3)ccc2O[C@@H]1CN(C)Cc1ccc(Oc2ccccc2)cc1 | 0 | 0 | -4 | 11

Bioassay records deposited in PubChem BioAssay by Broad Institute.
